# Data as given in PubChem BioAssay (EPA / NIEHS).
# Records with an inconclusive call do not appear. Activity calls are given as the source filed them. Rule for the calls: active = hit-call score of the fitted dose curve at least 0.9, where 1 is the maximum; inconclusive = response in the unintended direction; inactive = score below 0.9.
# Assay: ATG_GAL4_TRANS: Attagene TRANS-FACTORIAL HepG2 Assay for GAL4 (Internal Marker) (AID 2282976)
# Settings: HepG2 Attagene TRANS GAL4 internal marker reporter
# Description: ATG_TRANS is a cell-based, multiplexed-readout assay that uses HepG2, a human liver cell line, with measurements taken at 24 hours after chemical dosing in a 24-well plate.ATG_GAL4_TRANS is one of 30 assay component(s) measured or calculated from the ATG_TRANS assay. It is designed to make measurements of mRNA induction, a form of inducible reporter, as detected with fluorescence intensity signals by Reverse transcription polymerase chain reaction (RT-PCR) and Capillary electrophoresis technology.Data from the assay component ATG_GAL4_TRANS was analyzed into 1 assay endpoint. This assay endpoint, ATG_GAL4_TRANS, was analyzed in the positive analysis fitting direction relative to DMSO as the negative control and baseline of activity. Using a type of inducible reporter, measures of mRNA for gain-of-signal activity can be used to understand the background control at the transcription factor-level as they relate to the gene . Furthermore, this assay endpoint can be referred to as a secondary readout, because this assay has produced multiple assay endpoints where this one serves a background control function. To generalize the intended target to other relatable targets, this assay endpoint is annotated to the background measurement intended target family, where the subfamily is baseline control.
# Human liver HepG2 cells are transiently transfected with multiple reporter transcription units (MRTUs) in 6-well plates using FuGene 6 reagent (Roche; 3 ml FuGene/1 mg DNA). The MRTU constructs are regulated by a cis-regulating element (promoter). […] A major difference between the CIS and TRANS system is that in CIS activities of endogenous TFs are measured, whereas the TRANS assay evaluates changes in activities of exogenous, chimeric NR-Gal4 proteins. […] At the end of 24 hour incubation, total RNA was isolated using TriZol reagent (Invitrogen). The isolated RNA is then reverse-transcribed using oligo(dT) primer and Mo-MLV reverse transcriptase (Invitrogen) with DNAse I (Ambion) treatment for 30 min. The one-tenth of the produced cDNA was amplified by PCR using Taq DNA polymerase (Invitrogen) and two reporter sequence-specific primers. The PCR products were fluorescently labeled by primer extension with 6-arboxyfluorescein (6-FAM) 5'-labeled reporter sequence-specific primer (2 min at 95 C, 20 s at 68 C and 10 min at 72 C) and these products were digested with 5U of HpaI (New England Biolabs) for 2h at 37 C. The fragments were purified using Qiaquick PCR columns (Qiagen), analyzed on an ABI 3130xL genetic analyzer (Applied Biosystems) with peak positions identified by using a set of X-rhodamine (ROX)-labeled MapMarker1000 molecular weight standards (BioVentures). The raw capillary electrophoresis data was processed using Attagraph software (Attagene).
row,Compound,outcome
1,C=CCCCCCCCCC=O,inactive
2,CC=C(C)C(C)=O,inactive
3,Clc1cccnc1,inactive
4,CCc1occc(=O)c1O,inactive
5,C[Si]1(C)O[Si](C)(C)O[Si](C)(C)O[Si](C)(C)O[Si](C)(C)O1,inactive
6,CCCCCCOC(=O)CCCCC(=O)OCCCCCC,inactive
7,N=C1C=CC(=C(c2ccc(N)cc2)c2ccc(N)cc2)C=C1,inactive
8,CC(C)(C)N,inactive
9,CCc1cccc(C)c1N(C(=O)CS(=O)(=O)O)C(C)COC (stereo not given),inactive
10,C=CC(=O)OCCCCCCCCCC,inactive
11,CCCCCCCCCCCCCC(=O)OC(C)C,inactive
12,CCCCOCCOC(=O)COc1ccc(Cl)cc1Cl,inactive
13,CC/C=C\C/C=C\C/C=C\CCCCCCCC(=O)OC,inactive
14,C=CCCCCCCCCOC(C)=O,inactive
15,CCCCOCCOCCOC(C)=O,inactive
16,Cc1cc(=O)[nH]c(=O)[nH]1,inactive
17,CC1=C(O)C(=O)C(C)O1 (stereo not given),inactive
18,COc1ccc(-c2coc3cc(O)cc(O)c3c2=O)cc1,inactive
19,COC(=O)C=Cc1ccccc1,inactive
20,Nc1cccc(N)n1,inactive

row,Compound,outcome
1,CC(C)(C)NC(=O)[C@H]1CC[C@H]2[C@@H]3CC[C@H]4NC(=O)C=C[C@]4(C)[C@H]3CC[C@]12C,inactive
2,CC(Cl)COP(=O)(OCC(C)Cl)OCC(C)Cl (stereo not given),inactive
3,Cc1ccc([N+](=O)[O-])cc1N,inactive
4,O=C(Cl)c1c(Cl)c(Cl)c(C(=O)Cl)c(Cl)c1Cl,inactive
5,CC1=CCC2CC1C2(C)C (stereo not given),inactive
6,COc1cc(C)ccc1O,inactive
7,Nc1ccc(C(=O)OCCCOC(=O)c2ccc(N)cc2)cc1,inactive
8,Cc1c(O)cccc1O,inactive
9,CC(C)CC(=O)OCc1ccccc1,inactive
10,CC1CCC(C(C)(C)S)C(=O)C1 (stereo not given),inactive
11,CCCCc1ccc(Cl)cc1,inactive
12,O=C(O)C(F)(F)C(F)(F)C(F)(F)C(F)(F)C(=O)O,inactive
13,Oc1ccccc1Cc1ccccc1O,inactive
14,CCNc1nc(NC(C)(C)C)nc(OC)n1,inactive
15,CC(=O)OCc1ccccc1,inactive
16,[Cl][Sc]([Cl])[Cl],inactive
17,CC(C)c1ccc2ncccc2c1,inactive
18,C=C(C)OC(C)=O,inactive
19,N#Cc1ccc(C2CCCc3cncn32)cc1 (stereo not given),inactive
20,CCOC(=O)OC(=O)OCC,inactive
